In PubChem BioAssay (NCATS):
Results filed as inconclusive are left out. Activity calls are given as the source filed them. Unless noted, no rule for the calls is given here.

Key:
[1] = qHTS profiling of the MIPE4 collection as inhibitors of Plasmodium falciparum (3D7) proliferation (AID 743344);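 also: scaled between DMSO vehicle wells and 0.29 µM artemisinin as full inhibition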; conditions: P. falciparum 3D7 in erythrocytes, SYBR Green DNA fluorescence, 72 h; at 28.5 µM unless noted
Method in brief: (§1)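 Erythrocytes infected with P. falciparum (0.3% parasitemia, 2.5% hematocrit) incubated with compounds 72 h at 37 C, 5% CO2. Lysis with saponin/Triton buffer containing SYBR Green I, overnight at room temperature in the dark; DNA fluorescence (485/535 nm) normalised to 0.29 uM artemisinin and DMSO.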

[2] = qHTS profiling of the MIPE4 collection as inhibitors of Plasmodium falciparum (DD2) proliferation (AID 743345); conditions: P. falciparum Dd2 in erythrocytes, SYBR Green DNA, 72 h; at 28.5 µM unless noted
Method in brief: as §1

[3] = qHTS profiling of the MIPE4 collection as inhibitors of Plasmodium falciparum (DD2) proliferation (Rep 2) (AID 743346); conditions: P. falciparum Dd2 in erythrocytes, SYBR Green DNA, 72 h; at 28.5 µM unless noted
Method in brief: as §1

[4] = High-throughput drug toxicity screening in the BPDCN cell line Gen2.2 (AID 1224824); conditions: Gen2.2 BPDCN cells; at 45.8 µM (top of the series) unless noted;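 also: cells exposed to compounds for 48 h before reading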
Method in brief: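 Gen2.2, 500 cells/well, phenol red-free RPMI/10% FBS/Pen-Strep; 48 h cpd, 37 °C/5% CO2; CTG lum, 15 min RT. Norm: DMSO = 100%, bortezomib 9.2 uM final = 0%.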

[5] = High-throughput drug toxicity screening in the BPDCN cell line Cal-1 (AID 1224825); conditions: Cal-1 BPDCN cell viability, qHTS; at 45.8 µM (top of the series) unless noted
Method in brief: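 Cal-1 cells, 500 per well in phenol-red-free RPMI with 10% FBS, exposed to compounds for 48 hours at 37C, 5% CO2. Viability read by CellTiter-Glo luminescence; percent activity normalized to DMSO (100%) and 9.2 uM bortezomib final (0%).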

[6] = qHTS assay for cell viability of the p53RE-bla HCT-116 cell line (AID 743292; active = well fitted curve in the direction sought with a large enough effect; an effect the other way counts as inactive or inconclusive; also: nearly all actives have a fitted effect of over 55% in size; also: potency is read from the fitted curve at half-maximal effect)
Method in brief: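 CellSensor p53RE-bla HCT-116 cells, 4,000/well, preincubated 5 h at 37 C, then exposed to compounds in DMSO for 16 h at 37 C. Viability read as CellTiter-Glo luminescence (intracellular ATP) after 30 min at room temperature.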

[7] = qHTS profiling of the MIPE4 collection as inhibitors of Plasmodium falciparum (HB3) proliferation (AID 743347);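 also: plate controls were DMSO vehicle wells for no effect and artemisinin wells for full effect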; conditions: P. falciparum HB3 in erythrocytes, SYBR Green DNA, 72 h; at 28.5 µM unless noted
Method in brief: as §1

[8] = qHTS profiling for inhibitors of Plasmodium falciparum (3D7) proliferation (AID 743322);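 also: infected erythrocytes exposed to compound for 72 h before lysis; 100% = DMSO vehicle wells and 0% = 0.29 µM artemisinin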; conditions: P. falciparum 3D7 proliferation; at 28.7 µM (top of the series)
Method in brief: as §1

[9] = qHTS profiling for inhibitors of Plasmodium falciparum (DD2) proliferation (AID 743323); conditions: lower = more inhibition; at 28.7 µM (top of the series)
Method in brief: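 SYBR Green fluorescence (ex 485, em 535 nm) of lysed cultures gives parasite DNA content; wells normalized to artemisinin (0.29 uM) and DMSO controls. Infected red cells: 0.3% parasitemia, 2.5% hematocrit, 72 h, 37 C.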

[10] = qHTS profiling for inhibitors of Plasmodium falciparum (HB3) proliferation (AID 743324; active = well fitted curve in the direction sought with a large enough effect; an effect the other way counts as inactive or inconclusive;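 also: 100% = DMSO vehicle wells and 0% = artemisinin-treated control wells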); conditions: Plasmodium falciparum HB3 blood-stage proliferation; at 28.7 µM (top of the series)
Method in brief: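 P. falciparum HB3 grown in erythrocytes (0.3% parasitemia, 2.5% hematocrit final) with compound for 72 h at 37 C, 5% CO2. Parasite DNA detected by SYBR Green after saponin/triton lysis overnight; normalized to 0.29 uM artemisinin and DMSO.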

Compound	parasite growth, % of DMSO control [1] [%]	parasite growth remaining, % of DMSO control (lower = more inhibition) [2] [%]	parasite growth, % of control (lower = inhibition) [3] [%]	cell viability, % of control (lower = more cytotoxic) [4] [%]	viability (% of control) [5] [%]	Potency [6]	growth, % of control [7] [%]	remaining parasite growth % (stronger effect = lower value) [8] [%]	activity, percent of control [9] [%]	remaining proliferation (% of control), lower = more inhibition [10] [%]
Cc1cccc(Nc2ccncc2S(=O)(=O)NC(=O)NC(C)C)c1	93.3	104	125	90.1	107	–	–	–	–	–
Nc1nc(N)c2nc(CNc3ccc(C(=O)NC(CCC(=O)O)C(=O)O)cc3)cnc2n1 (stereo unspecified)	–	7.65	21	23.1	9.27	89.1 nM (active)	23.4	–	–	–
CCCCS(=N)(=O)CCC(N)C(=O)O (stereo unspecified)	–	94.1	193	17.3	34.2	–	102	88.1	31.7	88
NC(N)=NC(N)=NCCc1ccccc1	21.2	38.8	47	88	75.1	inactive	50.7	–	–	–
CCC(=O)O[C@]1(C(=O)SCF)[C@H](C)C[C@H]2[C@@H]3C[C@H](F)C4=CC(=O)C=C[C@]4(C)[C@@]3(F)[C@@H](O)C[C@@]21C	47.5	86.3	44.9	84.3	52.2	–	87.8	–	–	–
CCOC(=O)[C@H](CCc1ccccc1)N[C@H]1CS[C@H](c2cccs2)CN(CC(=O)O)C1=O	5.73	58.9	6.49	189	14	–	6.02	–	–	–
Nc1nc(=S)c2[nH]cnc2[nH]1	–	101	51.3	51.9	7.77	–	216	–	–	–
Cc1onc(-c2ccccc2Cl)c1C(=O)N[C@@H]1C(=O)N2[C@@H]1SC(C)(C)[C@@H]2C(=O)O	–	94.6	79	168	97.4	–	108	–	–	–
O=C(O)c1cccnc1	91.9	–	95.2	127	87.6	–	87.4	–	–	–
CCOCC(O)COc1ccc(NC(=O)CC[S+](C)C)cc1 (stereo unspecified)	84	103	97.7	120	110	–	99.4	–	–	–
Cc1nnc(C(=O)NC(C)(C)c2nc(C(=O)NCc3ccc(F)cc3)c(O)c(=O)n2C)o1	83.6	91.4	81.9	126	134	–	79.5	–	–	–
COCCCOc1cc(C[C@@H](C[C@H](N)[C@@H](O)C[C@H](C(=O)NCC(C)(C)C(N)=O)C(C)C)C(C)C)ccc1OC	–	119	50.1	148	113	–	–	–	–	–
CC1=C(C(=O)O)N2C(=O)[C@@H](NC(=O)C(N)c3ccccc3)[C@H]2SC1 (stereo partly specified)	101	95.4	151	114	12.1	–	108	–	–	–
CN1CCN(c2c(F)cc3c(=O)c(C(=O)O)cn4c3c2OCN4C)CC1	90.8	95.5	77.3	170	117	–	73.2	–	–	–
CC(N)C12CC3CC(CC(C3)C1)C2 (stereo unspecified)	–	12.6	32.1	175	105	–	96.9	–	–	–
Nc1nc(N)nc(-c2cc(Cl)ccc2Cl)n1	–	88.9	128	126	98	–	97.7	–	–	–
Nc1nc(F)nc2c1ncn2[C@@H]1O[C@H](CO)[C@@H](O)[C@@H]1O	–	19.5	12	9.4	3.53	–	–	–	–	–
O=C(O)C1CCCN(CCC=C(c2ccccc2)c2ccccc2)C1 (stereo unspecified)	82.1	103	72.1	145	127	–	101	–	–	–
CCN1CCCC1CNC(=O)c1cc(S(N)(=O)=O)ccc1OC (stereo unspecified)	–	90.1	41.9	128	82.8	–	70.9	–	–	–
CCOC(=O)c1ccc(C#Cc2ccc3c(c2)C(C)(C)CCS3)nc1	–	83.8	29.1	379	47	–	50.6	–	–	–
O=c1oc2c(O)c(O)cc3c(=O)oc4c(O)c(O)cc1c4c23	–	7.22	5.89	225	131	–	6.72	–	–	–
NC(=O)c1cccnc1	–	97.3	122	114	101	–	105	–	–	–
O=C(NCC1CN(c2ccc(N3CCOCC3=O)cc2)C(=O)O1)c1ccc(Cl)s1 (stereo unspecified)	–	94.4	80.7	29.6	48.9	–	59.9	–	–	–
CO[C@@H]1[C@@H](OC(N)=O)[C@@H](O)[C@H](Oc2ccc3c(O)c(NC(=O)c4ccc(O)c(CC=C(C)C)c4)c(=O)oc3c2C)OC1(C)C	61	75.8	39.2	13.9	44	–	45.7	–	–	–
CCN[C@H]1C[C@H](C)S(=O)(=O)c2sc(S(N)(=O)=O)cc21	93.1	19.2	117	71.7	102	–	103	–	–	–
O=c1cc(O)c(Cl)c[nH]1	29	122	20.4	246	39.2	–	21.5	–	–	–
COc1cc(NCc2ccc3nc(N)nc(N)c3c2C)cc(OC)c1OC	–	7.41	10.9	8.74	3.95	–	–	–	–	–
CCn1cc(C(=O)O)c(=O)c2cc(F)c(N3CCN(C)CC3)cc21	206	70.5	52.8	85.7	97.9	–	370	–	–	–
Oc1c(Cl)cc(Cl)c2cccnc12	123	94.2	45.4	10.5	9.09	–	347	–	–	–
CCC(=O)O[C@]1(C(=O)CCl)[C@@H](C)C[C@H]2[C@@H]3CCC4=CC(=O)C=C[C@]4(C)[C@@]3(F)[C@@H](O)C[C@@]21C	6.83	55.4	8.54	44.1	47.1	–	8.53	–	–	–
